Measurements reported in PubChem BioAssay AID1159580 (chemical genetic matrix, 2015).
In all, about 5,500 compounds went through this assay and about 2,000 (36%) were called active. About 18% were inconclusive and are not listed. No stated cut-off is given here; in the data, active means normalized growth mostly below about 0.91 (no sharp cut-off); inconclusive means no clear call, values can overlap the other calls; inactive means mostly above about 0.92. Some of the results follow.

Assay: chemical genetic growth profiling, strain panel (AID 1159580);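 further: tested at 20 µM; growth read once vehicle control cultures reached saturation at 30 °C; 1 = growth at the plate median or of vehicle wells; lower values mean less growth of the strain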
Details: growth OD

Measured: normalized growth

N#CC(O[C@@H]1O[C@H](CO[C@@H]2O[C@H](CO)[C@@H](O)[C@H](O)[C@H]2O)[C@@H](O)[C@H](O)[C@H]1O)c1ccccc1 (some centres not stated)
inactive: S. cerevisiae deletion strains, locus YJR043C, strain POL32, hits give low values 1.01 | S. cerevisiae deletion strains, locus YJR066W, strain TOR1, hits give low values 0.921 | S. cerevisiae deletion strains, locus YJR075W, strain HOC1, hits give low values 0.999 | S. cerevisiae deletion strains, locus YKL009W, strain mrt4, hits give low values 0.99 | S. cerevisiae deletion strains, locus YKL068W, hits give low values 0.991 | S. cerevisiae deletion strains, locus YKL085W, strain MDH1 (second series), hits give low values 0.987 | S. cerevisiae deletion strains, locus YKL085W, strain MDH1, hits give low values 0.987 | S. cerevisiae deletion strains, locus YKL160W, strain elf1, hits give low values 0.983 | S. cerevisiae deletion strains, locus YKR001C, strain vps1, hits give low values 0.988 | S. cerevisiae deletion strains, locus YKR026C, strain gcn3, hits give low values 0.977 | S. cerevisiae deletion strains, locus YKR091W, strain srl3, hits give low values 0.979 | S. cerevisiae deletion strains, locus YLL001W, strain dnm1, hits give low values 0.984 | S. cerevisiae deletion strains, locus YLL026W, hits give low values 0.981 | S. cerevisiae deletion strains, locus YLL041C, strain sdh2, hits give low values 0.991 | S. cerevisiae deletion strains, locus YLR027C, strain aat2, hits give low values 0.987 | S. cerevisiae deletion strains, locus YLR039C, strain RIC1, hits give low values 1.01 | S. cerevisiae deletion strains, locus YLR058C, strain SHM2, hits give low values 1.01 | S. cerevisiae deletion strains, locus YLR102C, strain apc9, hits give low values 0.983 | S. cerevisiae deletion strains, locus YLR113W, strain HOG1, hits give low values 1.03 | S. cerevisiae deletion strains, locus YLR221C, strain rsa3, hits give low values 0.976 | S. cerevisiae deletion strains, locus YLR258W, strain gsy2, hits give low values 0.982 | S. cerevisiae deletion strains, locus YLR262C, strain YPT6 (second series), hits give low values 0.991 | S. cerevisiae deletion strains, locus YLR262C, strain YPT6, hits give low values 1.04 | S. cerevisiae deletion strains, locus YLR268W, strain sec22, hits give low values 0.972 | S. cerevisiae deletion strains, locus YLR320W, strain mms22, hits give low values 0.968 | S. cerevisiae deletion strains, locus YLR330W, strain CHS5, hits give low values 1.01 | S. cerevisiae deletion strains, locus YLR342W, strain FKS1 (second series), hits give low values 1.03 | S. cerevisiae deletion strains, locus YLR342W, strain FKS1, hits give low values 0.967 | S. cerevisiae deletion strains, locus YLR357W, strain rsc2, hits give low values 0.948 | S. cerevisiae deletion strains, locus YLR370C, strain arc18, hits give low values 0.991 | S. cerevisiae deletion strains, locus YLR371W, strain rom2, hits give low values 1.01 | S. cerevisiae deletion strains, locus YLR384C, strain iki3, hits give low values 0.96 | S. cerevisiae deletion strains, locus YLR418C, strain cdc73, hits give low values 1.02 | S. cerevisiae deletion strains, locus YML016C, strain PPZ1, hits give low values 0.986 | S. cerevisiae deletion strains, locus YML032C, strain rad52, hits give low values 1.01 | S. cerevisiae deletion strains, locus YML120C, strain ndi1, hits give low values 0.991 | S. cerevisiae deletion strains, locus YML124C, strain tub3, hits give low values 0.999 | S. cerevisiae deletion strains, locus YMR058W, strain fet3, hits give low values 0.989 | S. cerevisiae deletion strains, locus YMR078C, strain ctf18, hits give low values 1 | S. cerevisiae deletion strains, locus YMR125W, strain sto1, hits give low values 0.965 | S. cerevisiae deletion strains, locus YMR129W, hits give low values 0.985 | S. cerevisiae deletion strains, locus YMR205C, strain PFK2, hits give low values 0.985 | S. cerevisiae deletion strains, locus YMR223W, strain ubp8, hits give low values 1.01 | S. cerevisiae deletion strains, locus YMR231W, strain pep5, hits give low values 0.964 | S. cerevisiae deletion strains, locus YMR307W, strain GAS1, hits give low values 1.01 | S. cerevisiae deletion strains, locus YNL067W, strain RPL9B, hits give low values 1.03 | S. cerevisiae deletion strains, locus YNL071W, strain lat1, hits give low values 0.98 | S. cerevisiae deletion strains, locus YNL183C, strain NPR1, hits give low values 0.976 | S. cerevisiae deletion strains, locus YNL209W, strain ssb2, hits give low values 0.984 | S. cerevisiae deletion strains, locus YNL233W, strain BNI4, hits give low values 1.04 | S. cerevisiae deletion strains, locus YNL248C, strain rpa49, hits give low values 0.983 | S. cerevisiae deletion strains, locus YNL250W, strain rad50, hits give low values 0.969 | S. cerevisiae deletion strains, locus YNL271C, strain bni1, hits give low values 0.986 | S. cerevisiae deletion strains, locus YNL298W, strain CLA4, hits give low values 0.996 | S. cerevisiae deletion strains, locus YNL307C, strain MCK1, hits give low values 0.991 | S. cerevisiae deletion strains, locus YNL322C, strain KRE1 (second series), hits give low values 0.977 | S. cerevisiae deletion strains, locus YNR049C, strain mso1, hits give low values 0.984 | S. cerevisiae deletion strains, locus YNR052C, strain pop2, hits give low values 0.989 | S. cerevisiae deletion strains, locus YOL006C, strain TOP1, hits give low values 1.05 | S. cerevisiae deletion strains, locus YOL012C, strain htz1 1.19 | S. cerevisiae deletion strains, locus YOL147C, strain pex11, hits give low values 0.989 | S. cerevisiae deletion strains, locus YOR001W, strain rrp6, hits give low values 0.946 | S. cerevisiae deletion strains, locus YOR061W, strain CKA2, hits give low values 0.993 | S. cerevisiae deletion strains, locus YOR069W, strain VPS5, hits give low values 0.993 | S. cerevisiae deletion strains, locus YOR070C, strain gyp1, hits give low values 0.967 | S. cerevisiae deletion strains, locus YOR080W, strain dia2, hits give low values 0.966 | S. cerevisiae deletion strains, locus YOR083W, strain WHI5, hits give low values 0.976 | S. cerevisiae deletion strains, locus YOR106W, strain vam3, hits give low values 0.989 | S. cerevisiae deletion strains, locus YOR136W, strain idh2, hits give low values 0.994 | S. cerevisiae deletion strains, locus YOR144C, strain elg1, hits give low values 0.99 | S. cerevisiae deletion strains, locus YOR184W, strain ser1, hits give low values 1.04 | S. cerevisiae deletion strains, locus YOR231W, strain MKK1, hits give low values 0.974 | S. cerevisiae deletion strains, locus YOR265W, strain rbl2, hits give low values 0.981 | S. cerevisiae deletion strains, locus YOR270C, strain vph1, hits give low values 0.98 | S. cerevisiae deletion strains, locus YOR290C, strain snf2, hits give low values 0.988 | S. cerevisiae deletion strains, locus YOR316C, strain cot1, hits give low values 0.985 | S. cerevisiae deletion strains, locus YPL051W, strain arl3, hits give low values 0.98 | S. cerevisiae deletion strains, locus YPL078C, strain atp4, hits give low values 0.984 | S. cerevisiae deletion strains, locus YPL106C, strain sse1, hits give low values 0.972 | S. cerevisiae deletion strains, locus YPL240C, strain hsp82, hits give low values 0.985 | S. cerevisiae deletion strains, locus YPL256C, strain CLN2, hits give low values 0.969 | S. cerevisiae deletion strains, locus YPR119W, strain clb2, hits give low values 1.01 | S. cerevisiae deletion strains, locus YPR141C, strain kar3, hits give low values 0.981 | S. cerevisiae deletion strains, locus YPR163C, strain tif3, hits give low values 0.992 | S. cerevisiae deletion strains, locus YPR167C, strain met16, hits give low values 0.973 | S. cerevisiae deletion strains, strain wtn01, hits give low values 0.984 | S. cerevisiae strains, strain wild type, hits give low values 1.02
